Abeta yeast res = restores growth of yeast expressing A-beta42 peptide; yeast expressing A-beta42, growth rescue, OD600, 48 h; response scale: 0% DMSO, 100% iron-clioquinol control; AID 1347071; 410,000 tested, 0.063% active; Potency, µM (top dose mostly 46.1 µM), usual class: activators; note: nearly all actives have a fitted effect of over 55% in size
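Yeast growth medium received pinned compounds, then yeast cells expressing toxic A-beta were added; plates incubated at 30 C for 48 hr. Growth read as absorbance at 600 nm, normalized to DMSO and equimolar FeCl3 plus clioquinol controls.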
aSyn yeast inh = alpha-synuclein toxicity inhibition in yeast | Yeast expressing alpha-synuclein, growth rescue, BacTiter-Glo, 24 h | Potency, µM (top dose mostly 46.1 µM), hits mostly activators | 370,000 tested, 0.14% active; note: nearly all actives have a fitted effect of over 65% in size
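Screening used galactose-induced yeast with toxic alpha-synuclein levels, exposed to compound for 24 hr at 30 deg C. Cell growth, read with BacTiter-Glo luminescence, gave the measured signal.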
FUS yeast rescue = rescues growth of FUS-expressing yeast; S. cerevisiae FUS-expressing, growth rescue, OD600, 24 h; Potency, µM (doses to about 76.6 µM), actives largely listed as activators; 390,000 tested, 0.24% active; AID 1347120; note: nearly all actives have a fitted effect of over 55% in size
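Read-out: OD at 600 nm after 24hr at 30C, reporting rescue of FUS-induced yeast toxicity. Cells at OD 0.005 in galactose (2%) minimal medium; compounds tested in a dilution series; CP55940 titration from 92uM final as control.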
TDP43 rescue = TDP-43 toxicity inhibition in yeast; Potency, µM (titrated, usually from 46.1 µM), most hits filed as activators; TDP-43 expressing yeast growth rescue, BacTiter-Glo, 24 h; 410,000 tested, 1.8% active; note: nearly all actives have a fitted effect of over 50% in size
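Galactose-induced TDP-43 yeast, OD600=0.02, compound pinned; 24 hr, 30 deg C; BacTiter-Glo luminescence for growth. Inhibitors of TDP-43 toxicity read as activators.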
Each line names hits and unclear results; the compound was inactive in the other large screens. An excerpt weighted towards active compounds, which were near 2.1% of everything screened. Calls come from the whole dose curve; as a rule, active = well fitted curve in the direction sought with a large enough effect; inconclusive = small, poorly fitted or top-dose-only effect, or another doubt; inactive = no such curve, though single readings can be large; an effect the other way counts as inactive or inconclusive.

Cc1cccc(CSCc2ccc(C(=O)NCCc3ccccc3)o2)c1	TDP43 rescue 35.5µM
CC(C)CC(=O)N1CCN(c2ccc([N+](=O)[O-])cc2Cl)CC1	aSyn yeast inh inconclusive, TDP43 rescue 13µM
COc1ccc(CNC(=O)c2oc3c(c2C)-c2nn(Cc4ccccc4Cl)cc2CC3)cc1	FUS yeast rescue inconclusive (no result: aSyn yeast inh)
O=C(CCCC(=O)c1ccccc1)Nc1ccc(F)cc1	TDP43 rescue 5.6µM
CC(=O)Nc1ccc(NC(=O)CSc2nc3ccccc3nc2N2CCCCC2)cc1	none
COc1ccc(NC(=O)c2cc(-c3cc(F)ccc3OC(C)C)n[nH]2)c(OC)c1	TDP43 rescue 20µM
Cn1c2ccccc2c(=O)c2ccc(C#Cc3ccc(N)cc3)cc21	FUS yeast rescue inconclusive, TDP43 rescue 11.2µM
Cc1ccc(NC(=O)CC2Sc3ccccc3NC2=O)c(Br)c1 (stereo not drawn)	none
COc1ccc(C(=O)/C=C2/C(=O)Nc3ccccc32)cc1	TDP43 rescue 2.82µM
Cc1ccnc(Sc2ccc([N+](=O)[O-])cc2[N+](=O)[O-])n1	TDP43 rescue 20µM
O=C(CN1C(=O)CCSc2ccccc21)Nc1ccc(Cl)cc1	none (no result: Abeta yeast res, aSyn yeast inh, TDP43 rescue)
C#CC(c1ccccc1)(c1ccccc1)n1ccnc1	TDP43 rescue 3.5µM
Cc1ccc(CC2(C)C(=O)Nc3c(Cl)cccc32)cc1 (stereo not drawn)	aSyn yeast inh 6.3µM
O=Nc1c(O)n(Cc2ccccc2)c2ccccc12	none
CC1=C(C(=O)N2CCOCC2)CC(CC(=O)NC2CCCCC2)C(=O)N1Cc1ccc(C(C)(C)C)cc1 (stereo not drawn)	aSyn yeast inh 3.55µM, TDP43 rescue inconclusive
O=C(O)c1cccc2c1C(=O)c1ccc(-c3ccc(F)cc3OCc3ccccc3)cc1S2(=O)=O	none
Cc1nn(C)c2c1c(-c1ccccc1)cc(=O)n2CC(=O)NC(C)C	none (no result: aSyn yeast inh)
CC(C)(C)OC(=O)NCCCC[C@H](NC(=O)c1[nH]cnc1C(=O)Nc1ccccc1)C(=O)OC(C)(C)C	FUS yeast rescue inconclusive
CC(C)CC(c1nnnn1Cc1cccs1)N1CCN(c2nc3ccccc3s2)CC1 (stereo not drawn)	TDP43 rescue inconclusive
COc1ccc(NC(=S)N2CCC3CC2c2c(Cl)cccc23)c(OC)c1 (stereo not drawn)	TDP43 rescue 14.1µM
Cc1ccc(Nc2nc(CSc3nnnn3-c3ccccc3)cs2)cc1	TDP43 rescue 14µM
CCCC(=O)Nc1cccc(-c2nc3cc(C)c(C)cc3o2)c1C	TDP43 rescue inconclusive (no result: aSyn yeast inh)
COc1ccc(C)cc1NC(=O)CSc1nnc(COc2ccc(C)cc2)n1Cc1ccco1	TDP43 rescue 15.8µM
Cc1onc(-c2ccccc2)c1C(=O)OCCOc1ccc([N+](=O)[O-])cc1[N+](=O)[O-]	TDP43 rescue 12.6µM
COc1ccc(C(=O)Nc2ccc(Nc3ccccc3)cc2)cc1[N+](=O)[O-]	aSyn yeast inh inconclusive, TDP43 rescue inconclusive
O=C(Cc1c(F)cccc1Cl)c1ccc(O)cc1O	TDP43 rescue 16µM
O=C(NCCc1csc(-c2ccc(F)cc2)n1)c1ccc(Br)o1	TDP43 rescue inconclusive (no result: aSyn yeast inh)
CCc1ccc(/C=C2\SC(=S)N(CCCC(=O)N(CCO)c3ccccc3)C2=O)cc1	FUS yeast rescue 22µM, TDP43 rescue 35µM
O=C(Nc1cccc(C(F)(F)F)c1)c1csc(-c2ccncc2)n1	none
CCCCNC(=O)CSc1nc2nc(C)c(Cc3ccccc3C)c(C)n2n1	none (no result: aSyn yeast inh)
Cc1ccc(OCc2occc2C(=O)O)cc1	TDP43 rescue 14.1µM
COc1ccccc1[C@H]1C(c2cccc(Cl)c2)=NN(c2ccccc2)[C@@H]1CO	FUS yeast rescue inconclusive, TDP43 rescue 20µM
O=C(CN1c2cccc3cccc(c23)S1(=O)=O)NCc1ccc2c(c1)OCO2	none
Cc1ccc(NC(=O)c2ccc3c(c2)NC(=O)c2ccccc2S3)c(Cl)c1	none (no result: aSyn yeast inh)
OC[C@@H]1[C@@H](c2ccccc2)C(c2ccccc2)=NN1c1ccccc1	Abeta yeast res inconclusive, aSyn yeast inh inconclusive, TDP43 rescue 12.6µM
O=C1OC(Sc2ccccc2)(c2ccccc2)c2ccccc21 (stereo not drawn)	TDP43 rescue 11.2µM
COc1cccc(CNC(=O)C2CCN(c3nnc(-n4c(C)ccc4C)s3)CC2)c1	none (no result: aSyn yeast inh)

Source: PubChem BioAssay
